The whole screen tested about 69,000 compounds, of which about 8,600 (12%) showed an effect of 50% or more. This is one part of a sample in which strong results are shown more often than they occur.
These compounds were tested on Plasmodium berghei (assay: Screen against P. berghei liver stage (PbLuc), transformed with Luciferase, at 10uM). Details: tested at 10 uM.
Format: functional, HepG2
For `CN(Cc1cc2n(n1)CCNC2)Cc1noc(C2CCC2)n1`, the INHIBITION was 51%. `NC1CCc2nc(-c3ccncc3)nc(Nc3cccc(F)c3)c2C1` (configuration not stated) gave an INHIBITION of 90.35%. Work on `O=C(O)CCc1cc2n(n1)CCCN(C(=O)c1ccc3cc[nH]c3c1)C2` yielded an INHIBITION of 8.47%. In the case of `CC(=O)N1CCCC2(CCN(Cc3ccc(Cl)c(C(F)(F)F)c3)C2)C1` (configuration not stated), the INHIBITION is reported as -18.5%. `CCCC(O)CN1CC(C)(C)CN(C(=O)CCc2ccccc2)CC1=O` (configuration not stated) showed an INHIBITION of 20%. With `CC(C)Oc1cccc(CNC(=O)N2CCC(N3CC=CC3)C2)c1` (configuration not stated) the INHIBITION was 16.1%. In the case of `CCC(=O)N1CCN(C(=O)Nc2cccc(C#N)c2)[C@H]2CS(=O)(=O)C[C@H]21`, the INHIBITION is reported as -2.09%. `O=C(NCCO)Nc1cccc(Cl)c1SC(F)F` showed an INHIBITION of 13%. `CCO[C@@H]1CCN(C(=O)c2ccc[nH]2)[C@@H]1Cc1cccnc1` showed an INHIBITION of 36.9%. Compound `CN(C)Cc1cnc2n1CCN(C(=O)Cc1ccsc1)CC2` has an INHIBITION of 11.3%. With `C[C@@H](N)C(=O)N1CCC(c2[nH]ncc2-c2ccccc2)CC1` the INHIBITION was 36.15%. Compound `CCC[C@H]1CN(Cc2ccccc2C#N)C[C@@H]1NS(C)(=O)=O` has an INHIBITION of 49.3%. With `CCc1cnc(N)nc1N(C)CCc1cnn(C)c1` the INHIBITION was 2.84%. Compound `O=C(Cn1nc2c(cc1=O)CCCC2)NC(Cc1ccccc1)C(=O)O` (configuration not stated) has an INHIBITION of -30.4%. In the case of `CC(=O)N1CCc2cc(C(=O)O)c(-c3ccsc3)nc2CC1`, the INHIBITION is reported as 11.3%. Work on `O=C(O)c1csc(NCCc2ccccc2)n1` yielded an INHIBITION of 34.2%. With `COCCN(Cc1ccoc1)S(=O)(=O)c1ccc(OC)c(Cl)c1` the INHIBITION was 25.4%. For `Cc1nnc(CN(Cc2cccc3c2OCO3)CC2CCCO2)n1C` (configuration not stated), the INHIBITION was -31.5%. In the case of `CCC1CN(C(=O)c2ncccc2O)CCC(=O)N1Cc1ccccc1` (configuration not stated), the INHIBITION is reported as 7.43%. With `Cc1cc(C(=O)N2CCC(n3nc(C)cc3C)C2)c2ccc(F)cc2n1` (configuration not stated) the INHIBITION was 37.3%. `Cn1c(CN2CCCC(N3CCCCCC3)C2)cc(=O)n(C)c1=O` (configuration not stated) gave an INHIBITION of -10.9%. `CN1C(=O)CN(C(=O)c2ccc(=O)n(C)c2)c2ccccc21` showed an INHIBITION of 60.5%. `Cc1n[nH]c(SCCNC2CCN(c3nc4ccccc4s3)CC2)n1` was tested, and the INHIBITION was 50.2%. Compound `Cc1nn(CC(C)C)c(N(C)C)c1CNCc1cc2ccccc2[nH]1` has an INHIBITION of 67.3%. `Cc1ncc(CN2CCOC(c3ccc(-c4cc[nH]n4)cn3)C2)s1` (configuration not stated) gave an INHIBITION of 19.6%. Compound `CS(=O)(=O)CC(=O)NCC1OCCc2cn(CC3CC3)nc21` (configuration not stated) has an INHIBITION of 54.7%. `CCCc1cc(NC2CCc3nc(CC)nn3C2)n2ncnc2n1` (configuration not stated) showed an INHIBITION of 16.6%. With `CSC1=Nc2c(cnn2-c2ccccc2)C2=NCCCN12` the INHIBITION was 73.9%. In the case of `Cc1cc(N(C)C)nc(C2COCCN2Cc2cc(C)on2)n1` (configuration not stated), the INHIBITION is reported as 44.8%. In the case of `Cc1nn(C)c(C)c1-c1ccc(=O)n(C(C)C(=O)NC2CCCCC2)n1` (configuration not stated), the INHIBITION is reported as 47.6%. Compound `Cc1ccccc1C(=O)N1CCC(n2nnc3cc(F)ccc32)CC1` has an INHIBITION of -30.1%. `Cc1[nH]ncc1C(=O)NCC1CCC2(CC1)OCCO2` showed an INHIBITION of 32%. Work on `COc1ccc(-c2cc(C3CCCCCN3S(=O)(=O)N(C)C)on2)cc1` (configuration not stated) yielded an INHIBITION of 55.2%. `CC(C)CN1CCN(C(=O)c2[nH]nnc2Nc2ccccc2F)CC1` was tested, and the INHIBITION was 64%. With `Cc1ccc(C(=O)N2CCSCC2)cc1N1CCNC1=O` the INHIBITION was 48.5%. Work on `CN(C(=O)c1cccnc1)C1CCCN(CCc2ccccc2)C1` (configuration not stated) yielded an INHIBITION of 42.2%. Work on `COc1c(C)cnc(CN2CCOC(CNc3cccnn3)C2)c1C` (configuration not stated) yielded an INHIBITION of 9.54%. `Cc1cc(C)n(CC2CCCN2C(=O)c2ccc(NC3CC3)nc2)n1` (configuration not stated) gave an INHIBITION of -5.07%. In the case of `COCC1CN(C(=O)COc2ccccc2C)Cc2ncn(C)c21` (configuration not stated), the INHIBITION is reported as -9.42%. `C[C@]1(O)CN(CCO)CC[C@@H]1Oc1cccc(F)c1` showed an INHIBITION of 59%. In the case of `Cc1ccc(C(=O)N2C[C@@H]3CCCO[C@@H]3[C@H](N3CCCC3)C2)cn1`, the INHIBITION is reported as 30.5%. Compound `CC(C)c1nc(CN2CCC(c3ccnn3CCO)CC2)no1` has an INHIBITION of 38.5%. Work on `COc1c(C(=O)N2CCNC(=O)C2)cnc2c1c(C)nn2C` yielded an INHIBITION of -25.1%. For `NC(=O)C1CCN(C(=O)Cn2ccc3cc(Br)ccc32)CC1`, the INHIBITION was 30.6%. `COCCNS(=O)(=O)c1ccc(CNc2ncccc2C#N)cc1` gave an INHIBITION of 48.4%. For `O=C(COc1cccc(Cl)c1)N1CCOCC1c1ncon1` (configuration not stated), the INHIBITION was 7.12%. For `Cc1nc(CN2CCCC(Nc3ncnc4ccsc34)C2)no1` (configuration not stated), the INHIBITION was 79.1%. Work on `Cc1cc2nc(C(C)C)cc(NC(C)c3nncn3C3CCCC3)n2n1` (configuration not stated) yielded an INHIBITION of 51.2%. `Cn1nc(CN2CCC(c3ccncc3)CC2)c2c(Cl)cccc21` was tested, and the INHIBITION was -18.1%. Compound `COc1cccc(C(CO)NC(=O)Cc2ccc(F)c(Br)c2)c1` (configuration not stated) has an INHIBITION of 22.6%. `CC(C)c1noc(C2CCCN2S(=O)(=O)N2CCCCCC2)n1` (configuration not stated) was tested, and the INHIBITION was -31.7%. Compound `c1cnc(N2CCCn3c(nnc3Cn3cccn3)C2)nc1` has an INHIBITION of -7.24%.
